Source: PubChem BioAssay (Center for Chemical Genomics, University of Michigan)
TAR Tat displ = HIV-1 TAR-Tat binding disruption. HIV-1 TAR RNA, Tat peptide displacement FRET; hits give high values. z-score (test concentration not listed). actives 0.6% (n = 100,000). AID 1259389; active = z-score of 3 or more in at least 2 runs
CDC25B-CDK2 inh = human CDC25B-CDK2/CyclinA binding inhibition; P30305+P24941; HTRF CDC25B-CDK2/CyclinA binding, anti-His/anti-Flag; hits give high values; z-score (test concentration not listed); actives 0.72% (n = 94,000); AID 1259370; in the data active = z-score above about 3.2
Each line names hits and unclear results; the compound was inactive in the other large screens. Shown are actives, neighbours in structure and some others; about 0.9% of the full set was active somewhere.

COCCN1CCn2c(nc3cc(NC(=O)NC4CCCCC4)ccc32)C1	CDC25B-CDK2 inh 7.05
O=[N+]([O-])c1ccc(NC2CCSC2)c([N+](=O)[O-])c1 (stereo not given)	none (no result: TAR Tat displ)
Cn1c(=O)c2c(SCC(=O)N3CCCc4ccccc43)nc(-c3ccccc3F)nc2n(C)c1=O	none (no result: CDC25B-CDK2 inh)
C=CCNc1ncnc2c1c(-c1ccccc1)cn2-c1ccccc1	none (no result: CDC25B-CDK2 inh)
Cc1ccc(C2NC(=O)c3n[nH]c(-c4ccco4)c32)cc1 (stereo not given)	none
CCc1cc2c3c([nH]c2cc1S(=O)(=O)Nc1ccc(Cl)cc1F)CCCC3=O	TAR Tat displ 4.3 (no result: CDC25B-CDK2 inh)
O=C1CC(CSc2nccc(-c3cccnc3)n2)=NN1c1ccc(Cl)cc1	none (no result: TAR Tat displ)
Cc1cc(NC(=O)Cn2nc(C(=O)N3CCc4ccccc43)ccc2=O)no1	none (no result: CDC25B-CDK2 inh)
Cc1cccnc1NC(=O)C1CC(=O)OC12CCCCC2 (stereo not given)	CDC25B-CDK2 inh 14
CCc1ccc(-c2cn3nc(CC(C)C)sc3n2)cc1	none
O=c1nc(SCc2ccccc2)c2c(n1-c1ccccc1)CCC2	none
Cc1cc(C)cc(NC(=O)CSc2nc(-c3ccc(Cl)cc3)nc3cc(=O)[nH]n23)c1	TAR Tat displ 23 (no result: CDC25B-CDK2 inh)
Cc1ccc(-c2c(NC3CCCCC3)c(=O)c2=O)cc1C	none (no result: CDC25B-CDK2 inh)
Cn1c2c(c(=O)[nH]c1=O)C(c1ccc([N+](=O)[O-])o1)C1=C(N2)c2ccccc2C1=O (stereo not given)	TAR Tat displ 3.6
Cc1ccc(C(=O)c2cnc3cc4c(cc3c2N2CCC(C(N)=O)CC2)OCO4)cc1C	TAR Tat displ 17.4
COc1cc(-c2nc(-c3ccccc3)c(-c3ccccc3)[nH]2)ccc1O	none (no result: TAR Tat displ)
COc1cc(OC)c(Nc2ncnc3sc(C(=O)O)c(C)c23)cc1Cl	TAR Tat displ 4.2 (no result: CDC25B-CDK2 inh)
CCOCCCNC(=O)c1ccc2c(=O)[nH]c3c(C(=O)NC4CCCC4)sc(=S)n3c2c1	none (no result: CDC25B-CDK2 inh)
Cn1c(SCC(=O)Nc2ccc(F)cc2)nc2c(oc3ccccc32)c1=O	none
CCOC(=O)c1ncn(-c2ccccc2)n1	none
Cc1c(Cl)cccc1Nc1ccccc1C(=O)O	none (no result: CDC25B-CDK2 inh)
O=c1[nH]c2ccc(NCc3ccc(-c4ccc(Cl)cc4)o3)cc2[nH]1	CDC25B-CDK2 inh 10
COCCN1CCn2c(nc3cc(Cl)ccc32)C1	none
N[C@@H](Cc1cnc[nH]1)C(=O)O	none (no result: TAR Tat displ)
C=CCNC(=O)Nc1ccc2nc(-c3ccccc3)c(-c3ccccc3)nc2c1	none (no result: TAR Tat displ)
Cc1ccccc1CSc1nc2c(c(=O)[nH]1)C(c1ccc(O)c(O)c1)CC(=O)N2 (stereo not given)	TAR Tat displ 25
O=c1[nH]c2ccc(Nc3cc(N4CCOCC4)ncn3)cc2[nH]1	CDC25B-CDK2 inh 8.2
Cc1nn(CC(=O)NC(C)C)c(=O)c2cc3ccccc3n12	none
COC(=O)C1=C(OC(=O)CN2C(=O)CCC2=O)c2ccccc2S(=O)(=O)N1C(C)C	CDC25B-CDK2 inh 6.34
COc1ccccc1N1CSC2=C(C#N)C(c3ccc(Br)cc3)CC(=O)N2C1 (stereo not given)	none
CC(C)NC(=O)C1=Cc2sc3c(c2CS1)CCCC3	none (no result: CDC25B-CDK2 inh)
CCCNC(=S)Nc1ccc(Cl)cc1	none (no result: TAR Tat displ)
CC(C)(C)NC(=O)c1cccc(N2C(=O)c3cccc([N+](=O)[O-])c3C2=O)c1	none (no result: TAR Tat displ)
CCOC(=O)C1CCCN(c2cc(NCC(C)C)c3c4c(onc24)-c2ccccc2C3=O)C1 (stereo not given)	none
Cc1ccc2nc3c(cc2c1)CCN3C(=O)c1ccc(Br)cc1	none
O=c1ccc2cc(O)c(O)cc2o1	TAR Tat displ 25 (no result: CDC25B-CDK2 inh)
CCc1ccc(C2CC(=O)N3CN(C4CCCCC4)CSC3=C2C#N)cc1 (stereo not given)	CDC25B-CDK2 inh 3.9
Cc1cc(=O)n2nc(N3CCCC3C(=O)NCCC3=CCCCC3)sc2n1 (stereo not given)	none
O=C1C(=O)N(Cc2ccccc2)c2ccccc21	none
COc1ccc2c(c1)Cc1sc(NC(=O)c3ccc(OC)c(Br)c3)nc1-2	CDC25B-CDK2 inh 19
CCN(CC)c1ccc(Nc2nc(-c3sc(NC(C)=O)nc3C)cs2)cc1	none
O=C(NC1CC1)c1ccc(N2Cc3ccccc3Oc3ncccc32)s1	none (no result: CDC25B-CDK2 inh)
CSc1ccc(C2CC(=O)N3CN(c4cccc(C)c4)CSC3=C2C#N)cc1 (stereo not given)	CDC25B-CDK2 inh 8.47
Oc1ccccc1C1=NC(c2ccc(F)cc2)NC(c2ccccn2)C1 (stereo not given)	none
O=C(Nc1nn2c(-c3ccccc3)nnc2s1)c1ccccc1	none
CCCSc1nc2c(c(=O)[nH]1)C(c1ccc(O)c(O)c1)CC(=O)N2 (stereo not given)	TAR Tat displ 8.5, CDC25B-CDK2 inh 7.8
COc1ccc(-n2c(C)cc(CNC(=O)Nc3ccc(OC)cc3OC)c2C)cc1	none (no result: CDC25B-CDK2 inh)
CCN(CC)C(=O)Cn1ncc2c3ccccc3n(Cc3c(C)cc(C)cc3C)c2c1=O	none
O=C1NC(c2ccco2)c2c1n[nH]c2-c1ccco1 (stereo not given)	CDC25B-CDK2 inh 5.3
Cc1ccc2c(C)nc(Nc3nc4c(c(=O)[nH]3)CCC4)nc2c1	CDC25B-CDK2 inh 10.3 (no result: TAR Tat displ)
Cc1ccc(C)n1-c1cc(C(=O)O)cc(C(=O)O)c1	TAR Tat displ 17
Cc1ccnc(N2C(=O)c3ccccc3C2Nc2ccccc2)c1 (stereo not given)	none
CCCN1C(=O)c2[nH]nc(-c3cc(C)ccc3O)c2C1c1ccc(F)cc1 (stereo not given)	none
O=C(NCc1ccco1)C1CCN(c2ccc3cc(S(=O)(=O)N4CCCCC4)ccc3n2)CC1	none (no result: CDC25B-CDK2 inh)
O=C(O)c1c[nH]c2c(ccc3ccccc32)c1=O	TAR Tat displ 9.3
COc1ccc(CN[C@H]2CS(=O)(=O)C[C@@H]2S(=O)(=O)c2ccc(Cl)cc2)cc1OC	none
O=c1[nH]c2ccc(NCc3ccc(-c4ccccc4F)o3)cc2[nH]1	CDC25B-CDK2 inh 4.7
Fc1ccc(NC(=S)Nc2cccc3c(NC(=S)Nc4ccc(F)cc4)cccc23)cc1	CDC25B-CDK2 inh 18 (no result: TAR Tat displ)
CCc1ccccc1OCCSc1nnc(-c2cccs2)o1	none
Cc1cc(Nc2ccc3c(c2)OCO3)n2nc(-c3ccco3)nc2n1	TAR Tat displ 18 (no result: CDC25B-CDK2 inh)
O=C(NC1CCCC1)C1CCN(c2nc3cccnc3s2)CC1	none (no result: CDC25B-CDK2 inh)
COc1cc2nc(N3CCN(C(=O)c4ccco4)CC3)nc(N)c2cc1OC	none
COc1cc2nc(Nc3ccc(C)c(Cl)c3)nc(N)c2cc1OC	none
Cc1c(C(=O)O)sc2ncnc(Nc3ccc4c(c3)OCCO4)c12	TAR Tat displ 25 (no result: CDC25B-CDK2 inh)
COc1ccc(C2CC(=O)N3CN(C4CCCC4)CSC3=C2C#N)cc1 (stereo not given)	CDC25B-CDK2 inh 5.5
Cc1nn(C)cc1CNC(=O)c1cc2nc(-c3ccc(Cl)cc3)cc(C(F)(F)F)n2n1	none (no result: TAR Tat displ)
O=c1cc(CSc2nc3ccccc3s2)[nH]c2nc3ccccc3n12	none
O=C(Cn1cnc(S(=O)(=O)N2CCc3ccccc32)c1)Nc1cccc(Br)c1	none (no result: CDC25B-CDK2 inh)
CCOC(=O)c1sc(=S)n(-c2ccc(C)cc2)c1N	none (no result: CDC25B-CDK2 inh)
COc1ccccc1/C=C/c1nc(C#N)c(N2CCCCC2)o1	none
Cc1c(C)n(-c2ccccc2Br)c2ncn3nc(-c4ccccc4O)nc3c12	none
O=C(NCC1CCCO1)c1cccc(N2C(=O)c3ccc([N+](=O)[O-])cc3C2=O)c1 (stereo not given)	CDC25B-CDK2 inh 3.5 (no result: TAR Tat displ)
COc1ccc(S(=O)(=O)Nc2cccc(-c3ccc(OC)nn3)c2)c(OC)c1	none (no result: CDC25B-CDK2 inh)
